LmPK inh: LmPK (Leishmania mexicana) enzyme inhibition | Potency, µM (highest dose often 57.5 µM), for the others: top-dose activity change, negative = inhibition, actives largely listed as inhibitors | purified LmPK, Kinase-Glo ATP luminescence, 1 h | Q27686 | actives 0.37% (n = 290,000); further: potency means the concentration at half of the fitted maximal effect; on the % scale 0 is the no-effect control and ±100 the full control effect
Target sequence (Q27686 whole entry, looked up): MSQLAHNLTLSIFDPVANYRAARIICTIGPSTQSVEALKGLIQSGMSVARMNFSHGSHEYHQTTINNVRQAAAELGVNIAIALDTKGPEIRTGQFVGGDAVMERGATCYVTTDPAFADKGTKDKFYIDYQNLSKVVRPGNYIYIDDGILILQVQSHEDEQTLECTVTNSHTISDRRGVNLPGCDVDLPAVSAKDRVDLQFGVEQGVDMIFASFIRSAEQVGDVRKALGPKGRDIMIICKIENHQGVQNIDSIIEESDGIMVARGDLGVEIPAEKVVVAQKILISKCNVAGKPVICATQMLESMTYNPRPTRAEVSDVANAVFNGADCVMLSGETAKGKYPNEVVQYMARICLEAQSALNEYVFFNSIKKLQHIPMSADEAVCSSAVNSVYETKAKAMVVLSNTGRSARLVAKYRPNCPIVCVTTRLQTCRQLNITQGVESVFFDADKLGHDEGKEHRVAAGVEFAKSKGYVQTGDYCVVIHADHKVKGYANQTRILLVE
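ATP generated from ADP (0.1 mM) and PEP (0.5 mM) by 0.1 nM LmPK over 1 h at room temperature (pH 7.2 imidazole buffer) was detected by coupled luciferase luminescence. Values were normalized to uninhibited and no-enzyme wells.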
Shiga toxin inh: Shiga toxin inhibition; Vero cells, Shiga toxin protein synthesis inhibition reporter; actives 9.2% (n = 290,000); inhibition, % at 38.7 µM; in the data active means inhibition mostly above about 28%, no sharp cut-off; inactive means mostly below about 43%; further: 0% is about no effect
Giardia FBPA inh: Giardia lamblia aldolase inhibition | A8B2U2 | purified Giardia FBPA | Potency, µM (doses to about 59.6 µM), for inactives: at the highest dose activity, negative = inhibition, usual class: inhibitors | actives 0.71% (n = 290,000) | AID 2451; further: potency means the concentration at half of the fitted maximal effect; on the % scale 0 is the no-effect control and ±100 the full control effect; nearly all actives have a fitted effect of over 55% in size
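Giardia FBPA (40 nM reagent) was preincubated 10 min at RT with compound (up to 57.5 uM final), then substrate plus GAPDH/TPI/NAD/arsenate coupling system with diaphorase/resazurin was added; resorufin fluorescence (525/598 nm) was read after 20 min.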
NS1 function inh: blocks influenza NS1 protein function; AID 2326; Potency, µM (top dose mostly 46.1 µM), without a hit: at the highest dose activity, positive = more growth; actives 0.4% (n = 270,000); calls by dose curve; further: potency means the concentration at half of the fitted maximal effect; actives are rising curves; nearly all actives have a fitted effect of over 50% in size
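OD600 was taken as the measure of yeast growth restored by compound in an NS1-expressing S. cerevisiae strain. Cells had been washed out of glucose medium and diluted 1:100 into galactose -URA medium, pH 6.0.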
CHX counter: affects cycloheximide protein synthesis inhibition readout, counter-screen; cell reporter, cycloheximide protein synthesis inhibition counterscreen; max response, %; actives 12% (n = 300,000); AID 2314; in the data active means max response mostly above about 13%, no sharp cut-off; inactive means mostly below about 14%; further: read at 38.3 µM for the half of the compounds with a filed dose; 0% is about no effect
The depositor's hits bear a star; ? = inconclusive; · = no result shown; [ ] = another dose, or the depositor's remark. Compounds with a hit are over-represented: about 14% of the library has one in this group of screens. Unless noted, the call rests on the fitted dose curve; in most records, active means well fitted curve in the direction sought with a large enough effect; inconclusive means small, poorly fitted or top-dose-only effect, or another doubt; inactive means no such curve, though single readings can be large; an effect the other way counts as inactive or inconclusive.

SMILES	LmPK inh	Shiga toxin inh	Giardia FBPA inh	NS1 function inh	CHX counter
CCCCC1=CC2=CC(=O)C(C)(OC(=O)CC)C(=O)C2=CN1CCCN(CC)CC (centres undefined)	-1%[11.5 µM]	·	-18%[12.9 µM]	·	·
O=C(Nc1cccc(C(=O)O)c1)Nc1ccccc1Cl	?	98*	13%	3%	31*
CC(C)CSC1=NSC2=NC(=O)/C(=C\c3cccs3)C(=N)N12	2%	102*	12%	-12%	68*
COc1ccc(OC)c(Nc2ncnc3sc(-c4ccccc4)cc23)c1	-2%	0	-2%	-4%	2
O=C1C(Cl)=C(Nc2ccc(O)cc2)C(=O)c2ccccc21	-8%	48*	?	1%	23*
COc1ccc2cc(C#N)c(=O)oc2c1	·	-4	2%	·	-5
COc1c(Br)cc(Br)cc1C(=O)Nc1ccccc1N1CCCC1	3%	-11	4%	-3%	9
CC(=Nc1cccc(O)c1)c1sc2ccccc2c1O	-25%	111*	-7%	-17%	55*
COc1cc(C2Nc3ccccc3C(=O)N2c2ccc(Cl)cc2)c(Cl)cc1OCC(=O)O (centres undefined)	1%	71*	7%	3%	54*
CC(/C=C/c1ccccc1)=N\NC(=O)CCc1ccccc1	8%	16	-3%	0%	7
Nc1nonc1C(=O)NCCNC(=O)c1cccc(Cl)c1	-2%	-2	8%	-2%	-6
CC(NC(=O)c1cc2ccccc2oc1=O)c1ccc(O)cc1 (centres undefined)	-2%	10	1%	0%	7
Cc1cccc(C(=O)O/N=C/c2ccc(Br)cc2)c1	-6%	88*	-6%	·	44*
O=C(O)CC(c1cccc(O)c1)N1Cc2ccccc2C1=O (centres undefined)	0%	-3	12%	1%	-6
Cc1ccccc1NC(=O)Cc1nnc(SCC(=O)NC2CCCCC2)n1C	-3%	-6	6%	0%	10
CN(C)c1ccc(-c2nccc(Nc3ccc(F)cc3)n2)cc1	·	·	-26%	·	·
Cc1nc(-c2ccccc2)nc2[nH]c(-c3ccccc3)cc(=O)c12	0%	52	-4%	2%	-3
Cc1ccc(C(=O)/C=C/c2ccco2)c(O)c1	-3%	56*	-5%	6%	37*
O=C(NC1CCCC1)C(c1ccccn1)N(Cc1ccccc1F)C(=O)c1csnn1 (centres undefined)	-4%	-4	0%	2%	-1
CCOC(=O)c1cnc2ccc(OCC)cc2c1NCc1cccnc1	0%	42*	?	-21%	27*
N/C(=N\OC(=O)C12CC3CC(CC(C3)C1)C2)c1ccccn1	0%	43*	3%	-22%	41*
COc1ccc(N(CC(=O)N/N=C/c2cccnc2)S(=O)(=O)c2ccc(C)cc2)cc1OC	-13%	15	·	-9%	13
COc1cc2c(cc1OC)C1CCC3=C([C@H](C)OC3=O)N1CC2 (some centres undefined)	·	·	-13%	·	·
COCCNC(=O)C(=O)Nc1cccc(Br)c1	8%	40	0%	-7%	23*
Cc1ccccc1NC(=O)c1ccc(S(=O)(=O)C(F)F)cc1	-2%	-3	-5%	8%	18*
SMILES	LmPK inh	Shiga toxin inh	Giardia FBPA inh	NS1 function inh	CHX counter
O=C(c1ccccc1)c1cc2ccccc2oc1=O	7%	60*	-2%	-7%	37
CC(C)(C)N1C(=O)[C@H]2[C@H]3[C@H](O)[C@H](O)C/C(=N/NC(=O)OCc4ccccc4)[C@@H]3CC[C@@H]2C1=O	·	·	0%[12.9 µM]	·	·
COCCNC(=O)c1c[nH]c2ccc(S(=O)(=O)Nc3ccccc3F)cc2c1=O	3%	2	-1%	6%	-4
COc1ccc(N2Cc3ccc(C(=O)N/N=C\c4ccc(O)cc4O)cc3C2)cc1	3%	19	13%	13%	13
CCOc1ccccc1Nc1ccc(N)cc1S(=O)(=O)O	·	·	·	3%	·
Cc1ccc(N(CC(=O)NCc2ccco2)S(=O)(=O)c2ccccc2)cc1	0%	30	3%	-11%	27*
COc1ccc(CN2CCC(n3nccc3NC(=O)C3CC3)CC2)c(Cl)c1OC	-3%	-2	·	-14%	-4
CCC(=O)Nc1cccc(NC(=S)NC(=O)c2ccc(C)cc2)c1	5%	102*	-18%	7%	46*
O=C(CS)Nc1ccc2ccccc2c1	3%	49	-7%	1%	15
COc1ccc(C2=NCN(c3ccc(C)cc3)C(=S)N2)cc1	-1%	42	-1%	-9%	36*
COc1cc2c(cc1OC)C(c1cc(OC)c(OC)cc1[N+](=O)[O-])N(C(C)=O)CC2 (centres undefined)	-6%	16	-5%	3%	2
Cc1ccn2cc(C(=O)NCc3ccco3)nc2c1	-4%	58*	0%	·	25*
O=C(Cc1ccc(Cl)cc1)Nc1ccc(Br)cc1	-3%	74*	-3%	·	30*
CCCC(=O)Nc1cc(-c2nc3ncccc3o2)ccc1C	4%	-2	2%	-3%	-3
Cc1cccc(C(=O)NNC(=O)c2c(-c3ccccc3Cl)noc2C)c1O	-7%	-8	·	-2%	1
CCCCCCOc1ccc(N2C(=O)CC(SCCN)C2=O)cc1 (centres undefined)	-12%	26	?	12%	12*
COC(=O)NC(c1cccc(C)c1)C(C(C)=O)C(=O)OC (centres undefined)	·	·	2%[12.9 µM]	·	·
COc1ccccc1N1CCN(C(=O)c2cc(-c3ccccc3)on2)CC1	-1%	15	11%	-10%	-1
COc1ccc(-n2nc([N+](=O)[O-])c(=NCCc3ccccc3)n2O)cc1	1%	-8	3%	-14%	15*
CCOc1ccc(S(=O)(=O)n2ccnc2C)cc1	-12%	-3	1%	?	-2
O=C(NCc1ccccn1)c1ccc2nc(C3CCCCC3)oc2c1	8%	32*	8%	-17%	22*
CCN(Cc1nc(-c2ccccc2)no1)C(=O)c1ccco1	-1%	-6	·	-3%	1
O=C(CSC1=NS(=O)(=O)c2ccccc21)Nc1ccccc1	22µM*	-5	-20%	-113%	14
COc1ccc2cc(C(=O)CCC(=O)O)ccc2c1	·	·	·	-6%	·
Cc1csc(SC(C)C(=O)Nc2ccc3c(c2)OCCO3)n1 (centres undefined)	7%	42	0%	·	29*
SMILES	LmPK inh	Shiga toxin inh	Giardia FBPA inh	NS1 function inh	CHX counter
Cc1ccc2cc(CN(C(=O)c3ccco3)c3ccccc3)c(=O)[nH]c2c1	-1%	30	-22%	6%	23*
COc1ccc(CCNC(=O)Oc2ccccc2)cc1OC	5%	2	-1%	0%	-5
CN(C)C(=O)CSc1nc2ccc(C(=O)c3ccccc3)cc2[nH]1	4%	·	-22%	-12%	23*
NC(=O)Nc1sc(-c2ccc(F)cc2)cc1C(N)=O	·	4	-6%	·	17*
CCCN1CCN(S(=O)(=O)c2ccc(-n3cnnn3)cc2)CC1	-4%	-7	·	-14%	-1
Cc1cc(NC(=O)CSc2nc3c(C)cccc3cc2C)no1	-5%	-14	·	4%	-9
O=C(CSc1ccc(Cl)cc1)N1N=CCC1c1ccccc1 (centres undefined)	10%	73*	0%	-38%	15

Bioassay records (PubChem BioAssay)
